Measured values from PubChem BioAssay AID588342 (National Center for Advancing Translational Sciences (NCATS), 2011).
Screen size: about 360,000 compounds; about 25,000 (6.9%) were called active. A call without a number means that no potency is given here. Another 9% or so got no clear call; they are omitted. The call rests on the fitted dose curve; in most records, active means well fitted inhibition curve with a large enough effect; inconclusive means small, poorly fitted or top-dose-only effect; inactive means flat fitted curve, though single readings scatter. This excerpt belongs to a sample that is enriched for actives.

molecular target: Luciferin 4-monooxygenase (Photinus pyralis) (UniProt P08659); assay: qHTS profiling assay for firefly luciferase inhibitor/activator using purifed enzyme and Km concentrations of substrates (counterscreen for miR-21 project); conditions: purified FLuc, luminescence inhibition; series mostly up to 57.5 µM; further: nearly all actives have a fitted effect of over 55% in size
Source text: MLPCN Grant: 1 R21 NS059478-01 (miR-21 grant) Assay Provider: NCGC NCGC Assay Overview: Firefly (Photinus pyralis) luciferase is one of the most commonly used transcriptional reporters for a number of reasons. It is considered one of the more dynamically responsive reporters -that is, responsive to changes in reporter transcription - as it requires no post-translational modifications and is enzymatically active directly after protein synthesis (Wood, 1998). Additionally, the half-life of the luciferase protein is short relative to other reporter-gene products (Wood, 1995). Whereas reporters with long half-lives potentially allow for increased signal due to accumulation of reporter-gene product, once accumulated in the cell, dynamic changes in reporter-gene expression may be difficult to detect(Fan and Wood, 2007; Almond et al., 2004). It has been shown that wild-type P. pyralis luciferase has a half-life of approximately […] hours in mammalian cells (Thompson et al., 1991). Firefly luciferase reporter-gene assays are also generally considered one of the most sensitive assay types (Wood, 1995; Wood, 1998). Although light produced in a bioluminescence reaction is of lower intensity than that produced during fluorescence emission, this is offset by little to no background light inherent to luminescent assays. Thus the luciferase reporter can be expressed at much lower levels than fluorescent proteins while still providing robust signal. # However, it was initially observed, in 1991, by Thompson et al., that compounds that resemble the substrates of firefly luciferase (FLuc) can act as competitive inhibitors of the enzyme, and that these compounds, upon interaction with luciferase in the cell, can actually stabilize the protein and increase its half-life. Accumulated intracellular FLuc protein can be measured as an increase in luminescence signal, upon addition of detection reagents (which contain high concentrations of FLuc substrates) commonly used in high-throughput screening. In cell-based reporter gene assays that use FLuc as the reporter gene to quantitate the potential influence of a given compound against the target biology, this apparent increase in luminescence can mistakenly be interpreted as identification of a compound that is active against the target of interest. This is the case for the miR-21 FLuc reporter gene assay used to identify inhibitors of the miR-21 pathway (PubChem AID 2289) - compounds of interest will inhibit miR-21 biogenesis/expression or activity, and are identified by causing an increase in luminescence, due to increased FLuc translation. However, FLuc inhibitory compounds that stabilize the FLuc protein will give an identical read-out, making it difficult to distinguish compounds that are active against the target from those active against FLuc. Previous profiling work to determine the prevalence of compounds that affect FLuc enzymatic activity (PubChem AID 411) identified that ~3% of the MLSMR library (then at ~72K) inhibited FLuc. […] Since the MLSMR had grown to ~350K compounds, and since it was expected that a significant percentage of compounds found active in the miR-21 FLuc assay would be FLuc inhibitors, the library was screened for activity against FLuc using a biochemical assay of purified FLuc and KM concentrations of FLuc substrates (D-luciferin and ATP).
NCGC Assay Protocol Summary: Reagents: 50mM Tris acetate, pH 7.5; 10mM Mg acetate; 10uM D-luciferin (Sigma #L9504); 10uM ATP; 0.01% Tween-20; 0.05% BSA; 10nM P. pyralis luciferase (Sigma #L9506) Control compounds used were two known firefly luciferase inhibitors (compounds (2) and (5) in Auld et al., 2010), and DMSO. […]

Luciferin 4-monooxygenase (Photinus pyralis), sequence (P08659 whole entry, looked up): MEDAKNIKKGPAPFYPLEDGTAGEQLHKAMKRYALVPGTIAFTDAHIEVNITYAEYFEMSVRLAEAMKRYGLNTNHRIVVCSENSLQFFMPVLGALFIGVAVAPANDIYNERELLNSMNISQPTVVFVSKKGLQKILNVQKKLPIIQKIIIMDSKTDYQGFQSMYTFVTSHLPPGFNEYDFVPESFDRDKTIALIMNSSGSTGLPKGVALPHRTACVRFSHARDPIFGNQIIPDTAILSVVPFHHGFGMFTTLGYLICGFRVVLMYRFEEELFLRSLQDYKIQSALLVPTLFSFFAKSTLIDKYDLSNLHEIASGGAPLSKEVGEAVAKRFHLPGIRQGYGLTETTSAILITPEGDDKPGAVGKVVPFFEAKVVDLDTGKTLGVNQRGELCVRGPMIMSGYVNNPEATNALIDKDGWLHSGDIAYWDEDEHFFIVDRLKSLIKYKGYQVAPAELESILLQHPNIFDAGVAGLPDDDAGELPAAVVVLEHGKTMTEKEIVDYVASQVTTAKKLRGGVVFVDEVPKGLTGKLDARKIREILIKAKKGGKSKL

SMILES	Potency
O=C(NC1CC(=O)N(c2ccc(Cl)cc2)C1)C1CCCC1 (centres undefined)	inactive
Cc1cccc(N=Nc2c(C)[nH]n(-c3ccccc3)c2=O)c1	19 µM (active)
NC(=O)C1CCN(C(=O)/C(=C/c2ccco2)NC(=O)c2ccccc2)CC1	inactive
COc1ccc(NC(=O)CSc2nc(NS(=O)(=O)c3ccc(C)cc3)cc(=O)[nH]2)cc1	inactive
Cc1cccc(N2CCN(C3=C(c4ccccc4)C(=O)c4ccccc43)CC2)c1C	inactive
CC1CCCCC12NC(=O)N(CC(=O)Nc1ccc(S(=O)(=O)Nc3ncccn3)cc1)C2=O (centres undefined)	inactive
Cc1c(C(=O)NCCCc2ccccc2)cccc1[N+](=O)[O-]	inactive
COc1ccc(Cl)cc1NC(=O)CSc1nc(=O)[nH]c2c1CCCC2	inactive
O=C(COC(=O)c1n[nH]c2ccccc12)NCc1ccccc1	inactive
CC(=O)N(C1=C(Cl)C(=O)c2ccccc2C1=O)c1ccc(C(=O)O)cc1	1.69 µM (active)
COc1ccc(NC(=O)C(=O)NCc2ccco2)cc1	inactive
Cc1ccc(S(=O)(=O)NCCC(=O)NC2CCN(Cc3ccccc3)CC2)cc1	inactive
CN(C)c1ccc(S(=O)(=O)NCC(=O)NCC2CCCCC2)cc1[N+](=O)[O-]	inactive
O=C(CN(C(=O)c1csnn1)c1cccc(Cl)c1)NC1CCCC1	inactive
CC(OC(=O)c1ccc(NS(=O)(=O)c2ccc3[nH]c(=O)[nH]c3c2)cc1)C(=O)Nc1cccc(Cl)c1Cl (centres undefined)	inactive
COc1ccc(-c2cc(C(=O)n3cnc4ccccc43)c3ccccc3n2)cc1	5.36 µM (active)
Cc1ccc(-n2nnnc2CNC(=O)c2ccccc2C)cc1C	inactive
O=C(CSc1nc2nccnc2c(=O)n1CCc1c[nH]c2ccccc12)Nc1ccccc1F	inactive
O=C(NCc1cccs1)C1CCN(S(=O)(=O)c2ccc3c(c2)OCCO3)CC1	inactive
Cc1cc(NS(=O)(=O)c2ccc(NC(=O)c3cccnc3)cc2)nc(C)n1	inactive
CC(C)c1ccc(NC(=O)c2cc(S(=O)(=O)N3CCc4ccccc4C3)ccc2F)cc1	inactive
CC(=O)c1ccc(N2CCN(c3nc4c(S(=O)(=O)c5ccccc5)nnn4c4ccc(Cl)cc34)CC2)cc1	inactive
CCOC(=O)c1ccc(NC2Nc3cc(C)nn3S2)cc1 (centres undefined)	inactive

SMILES	Potency
COc1ccc(NC(=O)COC(=O)c2n[nH]c3ccccc23)c(OC)c1	inactive
Cc1ccc(SCCC(=O)Nc2cc(C)on2)cc1	inactive
CCOc1ccc(C(CCc2ccccc2)NC(=O)c2ccc(OC)c(OC)c2)cc1OCC (centres undefined)	inactive
CCCCCCOC(=O)NCC(O)c1ccccc1 (centres undefined)	12 µM (active)
O=S(=O)(Nc1ccccc1)c1ccc(NS(=O)(=O)c2cccs2)cc1	inactive
Cc1ccc(C)c(NC(=O)C(c2ccccc2)N2CCN(CC(=O)NC3CC3)CC2)c1 (centres undefined)	inactive
COc1cc(/C=C(\C#N)c2nc3ccccc3[nH]2)ccc1O	4.78 µM (active)
O=C(Nc1ccncc1)c1ccccc1[N+](=O)[O-]	inactive
Cc1nn(Cc2ccccc2)c(C)c1C(=O)N1CCN(CC(=O)Nc2ccccc2Cl)CC1	inactive
Cc1ccccc1Nc1nc(N)nc(COC(=O)CCC(=O)c2ccc(F)cc2)n1	inactive
Cc1ccc(SCCSc2ncccn2)cc1	1.69 µM (active)
COc1ccc(CCNC(=O)c2ccccc2-c2ccccc2C(=O)O)cc1OC	inactive
COC(=O)c1scc(-c2ccc(C)cc2)c1S(=O)(=O)Nc1cc(Cl)c(OC)cc1OC	inactive
Cc1ccc(-c2nn(-c3ccccc3)cc2C(=O)NCCCN2CCCC2=O)cc1	21.3 µM (active)
Oc1c(C=Nc2cccc3nsnc23)ccc2ccccc12	1.69 µM (active)
CN1CCN(S(=O)(=O)c2ccc(NC(=O)C3CCCO3)cc2)CC1 (centres undefined)	inactive
Cc1cc(=O)[nH]c(N/N=C/c2ccc3c(c2)OCCO3)n1	10.7 µM (active)
Cc1ccc(C2=N/C(=C\c3ccc(OS(=O)(=O)c4ccc(C)cc4)cc3)C(=O)O2)cc1	inactive
Cc1nnc(NC(=O)CSc2nc3c([nH]c4ccccc43)c(=O)n2-c2cccc(Cl)c2)s1	inactive
COc1ccc(C(=O)N2CCC(c3nc4ccccc4o3)CC2)cc1	inactive
CCc1ccc(NC(=O)CN2C(=O)C(c3ccccc3)=NC23CCCCCC3)cc1	inactive
CCOc1ccc2oc(C(=O)N(CC)CC(=O)Nc3ccc(NC(C)=O)cc3)c(C)c2c1	inactive
CCOc1ccc(C(=O)CCC(=O)Nc2ccncc2)cc1	inactive

SMILES	Potency
CCC1CCCCN1S(=O)(=O)Cc1ccccc1Cl (centres undefined)	inactive
CCOc1ccccc1C(=O)Nc1ccc(S(=O)(=O)N2CCCCC2c2cccnc2)cc1 (centres undefined)	inactive
Cc1ccc2nc3c(cc(C(=O)NC4CCCCC4)c(=N)n3C(C)C)c(=O)n2c1	inactive
Cc1cc(C(=O)Nc2nnc(C3CC3)s2)c(C)s1	13.5 µM (active)
CCOC(=O)c1c(C)n(S(=O)(=O)c2ccc(C)cc2C)c2ccc(NS(=O)(=O)c3ccc(C)cc3C)cc12	inactive
CC(NCC(=O)Nc1ccccc1C(=O)NC1CC1)c1ccccc1Cl (centres undefined)	inactive
CC(=O)Nc1ccc(NC(=S)NC(=O)/C=C/c2ccccc2)cc1	inactive
COc1ccc(NC(=O)COC(=O)c2ccncc2)c(OC)c1	inactive
C/C(=N\NC(=O)c1ccc2ccccc2c1)c1cccnc1	19 µM (active)
CC(Oc1ccc(Br)cc1)C(=O)NC1CCCCCC1 (centres undefined)	inactive
O=C(CN1CCCCC1)Nc1ccccc1C(=O)NC1CC1	inactive
COc1ccc(NS(=O)(=O)c2cccc3nsnc23)cc1Cl	inactive
CCc1cnc2c(c1SCC(=O)c1ccccc1)c(=O)n(C)c(=O)n2C	inactive
COc1cc(OC)c(/C=N/NC(=O)c2ccc([N+](=O)[O-])cc2)cc1Br	inactive
COc1ccccc1OCCNC(=O)CCNC(=O)c1ccccc1Cl	inactive
COc1ccc(OC)c(NC(=O)CSC2=Nc3ccccc3C3=NC(CC(=O)NCc4ccc(F)cc4)C(=O)N23)c1 (centres undefined)	inactive
Cc1cccc(NC(=O)CSc2nnc(CNC(=O)c3cccc(C)c3)n2-c2ccccc2)c1	inactive
NS(=O)(=O)c1ccc(NC(=O)COC(=O)c2cc3ccccc3oc2=O)cc1	inactive
Cc1ccc(C)c(Cn2c(=O)n(CCC(=O)NCc3ccc4c(c3)OCO4)c(=O)c3sccc32)c1	inactive
O=C(COc1ccc(S(=O)(=O)Nc2cccc(C(F)(F)F)c2)cc1)N1CCOCC1	inactive
O=C(NCCNc1ccc([N+](=O)[O-])cc1Cl)c1ccccc1F	inactive
CCCC(=O)Nc1cccc(-c2cn3ccsc3n2)c1	21.3 µM (active)
Cc1ccc(C(=O)CNc2ccc(F)cc2)cc1	4.78 µM (active)
